HepG2 tox: HepG2 cytotoxicity, counter-screen for TGF-b inhibitors. hit rate 0.76% among 410,000. Potency, µM (titrated, usually from 46.1 µM), for inactives: at the top dose activity change, negative = cytotoxicity, hits mostly cytotoxic. HepG2 CAGA-GFP viability, ATP luminescence, 18 h; further: potency means the concentration at half of the fitted maximal effect
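HepG2 CAGA-GFP cells (1000/well, DMEM with 1% FBS) received compound, then TGF-beta at 500 pg/mL final, and were incubated 18 hours at 37 degrees C. Viability was read by CellTiter-Glo luminescence. Media-only wells were set as complete cell-killing and DMSO as no toxicity.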
Giardia killer: Giardia lamblia killing; Giardia lamblia trophozoite viability; activity change, % at 7.66 µM, hits read low; hit rate 0.15% among 340,000; in the data active means activity change below about -80%; inconclusive means between about -30% and that limit;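 further: parasites exposed to compound for two days anaerobically before the ATP read; on the % scale 0 is the no-effect control and ±100 the full control effect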
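Trophozoites 100 cells/well + cpd; 48 hrs, 37 deg C, anaerobic. ATPLite 1-Step added, 15-30 min RT, luminescence read (ATP-based viability).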
IL1B secr inh: blocks inflammasome-driven IL-1 beta release; THP-1 LPS/ATP IL-1B secretion, AlphaLISA, 16 h; hits give low values; activity change, % at 57.5 µM; hit rate 4.7% among 360,000; in the data active means activity change below about -50%; inconclusive means mostly about -30% to -49%; further: on the % scale 0 is the no-effect control and ±100 the full control effect
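THP-1 cells pretreated 1 hr with compounds (up to 57.5 uM final), then stimulated with LPS (250 ng/mL final) plus ATP (1.25 mM final); secreted IL-1B measured by AlphaLISA after 16 hr, decreased signal indicating inhibition.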
HT1080 IDH1KD tx: HT-1080 IDH1 knockdown cell toxicity (counter line); HT-1080 IDH1 knockdown viability, ATP luminescence, 48 h; Potency, µM (doses to about 46.1 µM), for the others: top-dose activity, negative = toxicity, hits mostly cytotoxic; hit rate 2% among 360,000;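 further: potency means the concentration at half of the fitted maximal effect; 0% = DMSO wells and -100% = cell-free medium wells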
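In this qHTS, HT-1080 cells depleted of IDH1 are exposed for 48 h at 37 °C to compound titrations. Toxicity is scored from CellTiter-Glo luminescence, with DMSO as full viability and medium alone as none.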
HT1080-NT tox: kills 2HG-producing HT-1080-NT fibrosarcoma cells | HT-1080-NT fibrosarcoma viability, CellTiter-Glo ATP luminescence, 48 h | Potency, µM (top dose mostly 46.1 µM), for inactives: at the top dose activity, negative = less viability, actives largely listed as cytotoxic | hit rate 1.6% among 360,000;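 further: NT is the 2HG producing partner of a matched IDH1 knockdown line; potency means the concentration at half of the fitted maximal effect; 0% = DMSO-treated cells and -100% = media-only wells without cells; nearly all actives have a fitted effect of over 55% in size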
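Toxicity toward the 2HG-producing NT line was scored as %Activity, normalised to DMSO and no-cell wells, from CellTiter-Glo luminescence after 48 hours' treatment.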
TGFb inhibitor: blocks TGF-b signaling. hit rate 1.2% among 410,000. Potency, µM (top dose mostly 46.1 µM), without a hit: at the top dose activity, negative = inhibition, most hits filed as inhibitors. HepG2 CAGA-GFP TGF-b/SMAD3 reporter, GFP fluorescence, 18 h; TGF-beta stimulated, 500 pg/mL final; further: potency means the concentration at half of the fitted maximal effect; on the % scale 0 is the no-effect control and ±100 the full control effect; nearly all actives have a fitted effect of over 65% in size
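Using HEPG2 CAGA-GFP reporter cells at 1000 cells/well, we pinned test compounds, stimulated with recombinant TGF-beta (500 pg/mL final) and measured total well GFP after 18 h.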
Active calls of the source: *; ? = inconclusive; · = not tested or not shown; [ ] = another dose, or the depositor's remark. Shown are actives, neighbours in structure and some others; about 6.5% of the full set was active somewhere. Unless noted, the call rests on the fitted dose curve; in most records, active means well fitted curve in the direction sought with a large enough effect; inconclusive means small, poorly fitted or top-dose-only effect, or another doubt; inactive means no such curve, though single readings can be large; an effect the other way counts as inactive or inconclusive.

SMILES	HepG2 tox	Giardia killer	IL1B secr inh	HT1080 IDH1KD tx	HT1080-NT tox	TGFb inhibitor
O=[N+]([O-])c1ccc(-c2nc(Nc3cccc(O)c3)c3ccccc3n2)cc1	-124.5%	-19.3	-69.9*	?	?	?
CCN(CC(=O)NC(C)(C)C)Cc1nc2c(Br)cc(Br)cc2c(=O)[nH]1	-13.8%	3.7	-100.5*	?	-3.6%	?
Cc1cnc(NC(=O)c2nn(C)cc2[N+](=O)[O-])s1	-1.0%	-5.6	-93.9*	?	?	?
COc1ccc(C(=O)Nc2ccc(S(=O)(=O)N3CCCCC3C)cc2)c(OC)c1OC (stereo not drawn)	-31.9%	5.0	-59.5*	?	?	?
O=C(c1ccc(-c2ccc([N+](=O)[O-])cc2)o1)N1CCCC(C(F)(F)F)C1 (stereo not drawn)	0.1%	23.6	-52.7*	-1.2%	-3.4%	-4.7%
CCN(c1ccccc1)S(=O)(=O)c1ccc(C(=O)Oc2ccc(C(C)=O)cc2)cc1	-2.0%	14.7	17.7	3.4%	-2.2%	-12.7%
COc1ccc(C(N)c2csc(Nc3nncc4ccccc34)n2)cc1 (stereo not drawn)	-65.6%	·	-17.5	?	?	12.6µM*
CCOC(=O)Cc1csc(NC(=O)CS(=O)(=O)Cc2ccccc2)n1	-80.3%	4.5	-8.8	16.3%	19.0%	?
CCOC(=O)N1CCN(S(=O)(=O)c2ccc(C(=O)Nc3sc4c(c3C(=O)OC)CCN(C)C4)cc2)CC1	-54.0%	30.8	-99.9*	?	18.4µM*	0.0%
CCOc1cc(/C=N/Nc2nncc(-c3ccccc3)n2)ccc1O	10.4%	2.9	37.5	-23.4%	?	5.1%
CC(C)OCCCN1CN(S(=O)(=O)c2cccc(Cl)c2)c2nc3ccccc3nc21	-0.4%	-1.8	?	-9.6%	-1.7%	-23.1%
c1ccc(COc2cccc(-c3cc4nc(NCCN5CCOCC5)ccn4n3)c2)cc1	-28.6%	·	-18.7	?	14.6µM*	1.0%
CN(Cc1ccccc1)C(=S)Nc1cccnc1	-4.8%	13.9	13.0	9.2%	4.8%	1.3%
Cc1ccc(Nc2nc(N)c([N+](=O)[O-])c(N3CCC(C)CC3)n2)cc1C	7.2%	11.4	-79.6*	2.5%	9.8%	-7.3%
COC(=O)c1nnn(CC(=O)NC(=O)Nc2ccccc2)c1C(=O)OC	29.4%	3.3	-70.1*	1.3%	5.8%	11.0%
O=C1CCCCC1(CCc1ccncc1)CCc1ccncc1	-17.4%	9.2	-16.4	-3.9%	-2.8%	-17.4%
CC(NC(=O)CN1CCN(c2ccc(Cl)cc2)CC1)c1ccccc1 (stereo not drawn)	-43.6%	7.5	10.0	-14.4%	4.3%	?
O=C(NCCCn1ccnc1)c1ccc(S(=O)(=O)N2CCCCCC2)cc1	-14.6%	5.9	-13.6	-4.0%	0.3%	3.1%
Cc1ccc(CC(=O)Nc2cccc(C)n2)cc1	1.0%	-3.6	-12.6	0.9%	1.7%[9.24 µM]	-4.3%
O=[N+]([O-])c1ccc(/C=N/NS(=O)(=O)c2ccc(Cl)cc2)o1	-7.2%	-2.1	-2.7	-0.6%	-0.6%	-13.4%
COc1ccccc1N(C(=O)c1snc(C(N)=O)c1N)C(C(=O)NCc1ccccc1)c1ccc(O)cc1 (stereo not drawn)	-1.6%	4.3	-72.4*	-17.1%	-18.2%	-27.3%
CC1C(=O)C(C)C(c2cc(Cl)ccc2O)NC1c1cc(Cl)ccc1O (stereo not drawn)	-144.3%	-2.7	-75.5*	23.1µM*	16.4µM*	?
Cc1ccc(S(=O)(=O)N2C[C@@H]3[C@H]4CC[C@H](C4)[C@@H]3[C@@H](C)[C@@H]2c2ccn([Si](C(C)C)(C(C)C)C(C)C)c2)cc1	-14.8%	3.5	25.0	9.4%	6.8%	-3.8%
CC(C)(C)c1ccc(C(=O)Nc2sc3c(c2C(=O)O)CCC3)cc1	-6.0%	3.0	16.9	?	-28.6%	-3.0%
O=C(NC(c1ccc(Cl)cc1)c1ccsc1)C1CCN(Cc2ccc(Oc3ccccc3)cc2)CC1 (stereo not drawn)	-51.9%	·	-62.5*	11.6µM*	14.6µM*	-2.6%

Source: PubChem BioAssay
